Measurements taken from PubChem BioAssay (NCATS).
Records with an inconclusive call do not appear. Active and inactive are the calls of the source. Unless noted, the call rests on the fitted dose curve; in most records, active means well fitted curve in the direction sought with a large enough effect; inconclusive means small, poorly fitted or top-dose-only effect, or another doubt; inactive means no such curve, though single readings can be large; an effect the other way counts as inactive or inconclusive.

How the values were obtained:
[1] = S16 Schwann cell viability assay (CellTiter-Glo assay) (AID 624031);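 further: cellular ATP luminescence as a viability measure; nearly all actives have a fitted effect of over 70% in size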
How it was run: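 Untransfected S16 rat Schwann cells; compound 24 h, 37 °C/5% CO2; CellTiter-Glo ATP luminescence. % activity vs no-cell wells and DMSO controls (0%); concentration-effect curves classed by r2, response magnitude, activity.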

[2] = S16 Schwann cell PMP22 intronic element beta-lactamase assay (AID 624044; calls by dose curve; further: nearly all actives have a fitted effect of over 15% in size; further: potency means the concentration at half of the fitted maximal effect); settings: S16 rat Schwann cells, PMP22 element beta-lactamase FRET, 24 h; ratio activity, negative = inhibition: at 38.3 µM (top of the series)
How it was run: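 Beta-lactamase reporter under a PMP22 intronic regulatory element in stable S16 rat Schwann cells; 24 h compound exposure. 460 nm blue signal normalized between DMSO (0%) and potassium clavulanate, with 535 nm FRET tracking viability; curves classed by r2 and response.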

7G8 = test: qHTS profiling for inhibitors of Plasmodium falciparum proliferation (AID 504749); further: nearly all actives have a fitted effect of over 60% in size; further: potency means the concentration at half of the fitted maximal effect; settings: P. falciparum in erythrocytes, SYBR Green DNA, 72 h; series mostly up to 28.7 µM
How it was run: (§1)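 Quantitative HTS: compounds pinned into medium, infected erythrocytes added (0.3% parasitemia, 2.5% hematocrit), 72 h culture at 37 C under 5% CO2. Saponin/Triton lysis with SYBR Green I, overnight RT, then fluorescence read.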

CP201 = test: as above; settings: P. falciparum in erythrocytes, SYBR Green DNA, 72 h; series mostly up to 28.7 µM
How it was run: as §1

CP203 = test: as above; settings: P. falciparum in erythrocytes, SYBR Green DNA, 72 h; series mostly up to 28.7 µM
How it was run: as §1

CP247 = test: as above; settings: P. falciparum in erythrocytes, SYBR Green DNA, 72 h; series mostly up to 28.7 µM
How it was run: as §1

CP268 = test: as above; settings: P. falciparum in erythrocytes, SYBR Green DNA, 72 h; series mostly up to 28.7 µM
How it was run: as §1

CP291 = test: as above; settings: P. falciparum in erythrocytes, SYBR Green DNA, 72 h; series mostly up to 28.7 µM
How it was run: as §1

CP305 = test: as above; settings: P. falciparum in erythrocytes, SYBR Green DNA, 72 h; series mostly up to 28.7 µM
How it was run: as §1

CP325 = test: as above; settings: P. falciparum in erythrocytes, SYBR Green DNA, 72 h; series mostly up to 28.7 µM
How it was run: as §1

CP335 = test: as above; settings: P. falciparum in erythrocytes, SYBR Green DNA, 72 h; series mostly up to 28.7 µM
How it was run: as §1

DIV17 = test: as above; settings: P. falciparum in erythrocytes, SYBR Green DNA, 72 h; series mostly up to 28.7 µM
How it was run: as §1

CP215 = test: as above; settings: P. falciparum in erythrocytes, SYBR Green DNA, 72 h; series mostly up to 28.7 µM
How it was run: as §1

CP266 = test: as above; settings: P. falciparum in erythrocytes, SYBR Green DNA, 72 h; series mostly up to 28.7 µM
How it was run: as §1

CP297 = test: as above; settings: P. falciparum in erythrocytes, SYBR Green DNA, 72 h; series mostly up to 28.7 µM
How it was run: as §1

GB4 = test: as above; settings: P. falciparum in erythrocytes, SYBR Green DNA, 72 h; series mostly up to 28.7 µM
How it was run: as §1

ICS = test: as above; settings: P. falciparum in erythrocytes, SYBR Green DNA, 72 h; series mostly up to 28.7 µM
How it was run: as §1

P93_24 = test: as above; settings: P. falciparum in erythrocytes, SYBR Green DNA, 72 h; series mostly up to 28.7 µM
How it was run: as §1

PAD = test: as above; settings: P. falciparum in erythrocytes, SYBR Green DNA, 72 h; series mostly up to 28.7 µM
How it was run: as §1

PC26 = test: as above; settings: P. falciparum in erythrocytes, SYBR Green DNA, 72 h; series mostly up to 28.7 µM
How it was run: as §1

Measured: Potency

N#C/C(=C1/SCC(c2ccccc2Cl)S1)n1ccnc1 (centres undefined)
active: 7G8 10 µM
not listed: CP215 | CP266 | CP297 | GB4 | ICS | P93_24 | PAD | PC26
inactive: all other assays above

CCCC(=O)Nc1c(I)cc(I)c(C[C@H](CC)C(=O)O)c1I
inactive: all assays above

CC(=O)CC(c1ccccc1)C1C(=O)Oc2ccccc2C1=O (centres undefined)
inactive: all assays above

CO/N=C(/C(=O)N[C@@H]1C(=O)N2C(C(=O)O)=C(CSc3nnnn3C)CS[C@H]12)c1csc(N)n1
not listed: [2] | CP203 | CP266
inactive: all other assays above

CCOC(=O)C(CCc1ccccc1)NC(C)C(=O)N1Cc2cc(OC)c(OC)cc2CC1C(=O)O (centres undefined)
active: 7G8 8.91 µM | CP297 10.7 µM | DIV17 5.36 µM | P93_24 5.01 µM | PAD 4.47 µM | PC26 6.75 µM
not listed: CP247 | CP335 | GB4 | ICS
inactive: all other assays above

C=C1NC(=O)c2cc(CN(C)c3ccc(C(=O)N[C@@H](CCC(=O)O)C(=O)O)s3)ccc2N1
active: [2] 0.0079 µM
not listed: CP291 | CP297 | GB4 | ICS | P93_24 | PAD | PC26
inactive: all other assays above

CNC1C(O)C(OC2C(NC(=O)C(O)CN)CC(N)C(OC3OC(CN)C(O)C(O)C3O)C2O)OCC1(C)O (centres undefined)
not listed: CP335 | ICS
inactive: all other assays above

Nc1nc(/C(=C/CC(=O)O)C(=O)NC2C(=O)N3C(C(=O)O)=CCSC23)cs1 (centres undefined)
not listed: CP203
inactive: all other assays above

O=C(O)Cc1sc(-c2ccc(Cl)cc2)nc1-c1ccccc1
not listed: CP215
inactive: all other assays above

C=C[C@@]1(C)C[C@H](OC(=O)CSC(C)(C)CNC(=O)[C@@H](N)C(C)C)[C@@]2(C)C(C)CC[C@@]3(CCC(=O)[C@@H]32)[C@H](C)[C@H]1O (some centres undefined)
active: 7G8 2.51 µM | CP203 1.07 µM | CP215 1.69 µM | CP247 4.47 µM | CP268 3.01 µM | CP291 1.69 µM | CP297 2.39 µM | CP305 0.379 µM | CP325 0.213 µM | CP335 1.2 µM | DIV17 7.57 µM | GB4 3.79 µM | ICS 2.82 µM | P93_24 0.501 µM | PAD 4.47 µM | PC26 6.01 µM
inactive: [2]

CC1C(=O)C(=O)C=CN1C (centres undefined)
not listed: [2]
inactive: all other assays above

C/C(=C(/CCO)SS/C(CCO)=C(\C)N(C=O)Cc1cnc(C)nc1N)N(C=O)Cc1cnc(C)nc1N
not listed: CP247
inactive: all other assays above
